Test results published in the supplement of paper PMC10600219.
Structures can show the parent of a compound that is named as a salt. The full ranking holds about 2,800 compounds; the median of “cell viability relative to vehicle” is about 1.1, and the lowest 2% start at about 0.19. The entries come from a sample that favours the lowest values as a whole.

Tested on: NCI-H2228 parental
Assay: cell viability relative to vehicle (fraction of vehicle); NCI-H2228 is an ALK-positive lung cancer line and DTP means drug-tolerant persister; higher = less growth inhibition
Conditions: 100 nM; treatment time 6 days
In short: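 The 3114-agent TargetMol anti-cancer compound library was tested at 100 nM for 6 days on parental NCI-H2228 cells and on persister cells derived with 1000 nM of a targeted drug for 13 days. ATP readout by the CellTiter-Glo 3D Cell Viability Assay gave cell viability relative to DMSO vehicle-treated cells.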

| Compound | cell viability |
| --- | --- |
| C[C@H]1CCC2N(C1)C[C@H]1C3CC4[C@@H](CC(=O)C5C[C@@H](O)CC[C@@]54C)C3CCC1[C@]2(C)O (stereo not given in full) [Peiminine] | 1.12 |
| CC(=O)OC12COC1CC(O)C1(C)C(=O)C(O)C3=C(C)C(O)CC(O)(C(OC(=O)c4ccccc4)C21)C3(C)C (stereo not given) [10-Deacetylbaccatin III] | 1.13 |
| C/C(=C\c1csc(C)n1)[C@@H]1C[C@@H]2O[C@@H]2CCC[C@H](C)[C@H](O)[C@@H](C)C(=O)C(C)(C)[C@@H](O)CC(=O)O1 [Epothilone A] | 0.0991 |
| Oc1cc(O)cc(/C=C/c2ccc(O)cc2O)c1 [Oxyresveratrol] | 0.982 |
| COc1ccc(/C=C2\CCCN=C2c2cccnc2)c(OC)c1 [GTS 21 dihydrochloride] | 1.13 |
| O=C(CBr)c1ccc(O)cc1 [PTP Inhibitor I] | 1.01 |
| C/C(=C\c1csc(C)n1)[C@@H]1C[C@@H]2O[C@]2(C)CCC[C@H](C)[C@H](O)[C@@H](C)C(=O)C(C)(C)[C@@H](O)CC(=O)O1 [Epothilone B] | 0.141 |
| CN(C(=O)/C=C/c1ccoc1)[C@@H]1CC[C@@]2(O)[C@H]3Cc4ccc(O)c5c4[C@@]2(CCN3CC2CC2)[C@H]1O5 [Nalfurafine hydrochloride] | 0.993 |
| O=C(O)CNC(=O)C1C(=O)N(C2CCCCC2)C(=O)N(C2CCCCC2)C1=O [Daprodustat] | 1.04 |
| C[C@@]12C[C@@H](c3ccoc3)OC(=O)[C@@H]1CC[C@]1(C)[C@H]2[C@@H]2C=C[C@@]1(O)C(=O)O2 [Columbin] | 1.06 |
| Cc1c([C@H](C)[C@@H]2NC[C@@H](C)C[C@H]2O)ccc2c1C[C@H]1[C@H]2CC=C2C[C@@H](O)CC[C@@]21C [Veratramine] | 1.12 |
| CC1(C)C(C(=O)Nc2ccc(S(=O)(=O)c3ccc(NC(=O)C4C(C)(C)C4(C)C)cc3)cc2)C1(C)C | 0.839 |
| Clc1ccc(OC[C@H]2CCN2)cn1 [Tebanicline hydrochloride] | 1.12 |
| Clc1ccc(C(OCCN2CCCCC2)c2ccccc2)cc1 (stereo not given) [Cloperastine hydrochloride] | 1.15 |
| CN1[C@H]2C[C@H](OC(=O)[C@H](CO)c3ccccc3)C[C@@H]1[C@@H](O)C2 [Anisodamine] | 1.1 |
| C[C@]12CC[C@H](O)C[C@H]1CC[C@@H]1[C@@H]2CC[C@]2(C)[C@@H](c3ccc(=O)oc3)CC[C@]12O [Bufalin] | 0.423 |
| CN[C@@H](Cc1c[nH]c2ccccc12)C(=O)O [Abrine] | 1.08 |
| C=C1CC[C@H]2[C@@H](/C=C(\C)C(=O)[C@@]3(O)C[C@H](C)[C@H](O)[C@@H]3[C@@H]1O)C2(C)C [Lathyrol] | 1.09 |

| Compound | cell viability |
| --- | --- |
| Cn1c(CCCCCCC(=O)NO)nc2cc(N(CCCl)CCCl)ccc21 [Minomustine] | 1.12 |
| CC[C@@]1(O)C(=O)OCc2c1cc1n(c2=O)Cc2cc3ccccc3nc2-1 [(S)-(+)-Camptothecin] | 0.0882 |
| C/C=C(\C)C(=O)N[C@@H](c1ccccc1)[C@@H](O)C(=O)O[C@H]1C[C@@]2(O)[C@@H](OC(=O)c3ccccc3)[C@@H]3[C@]4(OC(C)=O)CO[C@@H]4C[C@H](O)[C@@]3(C)C(=O)[C@H](OC(C)=O)C(=C1C)C2(C)C [Cephalomannine] | 0.129 |
| O=C(O)CCCCCCCCCO [10-Hydroxydecanoic Acid] | 1.17 |
| CC(C)[C@H](N)C(=O)N1CCC[C@H]1B(O)O [Talabostat mesylate] | 0.987 |
| CC(C)[C@]12O[C@H]1[C@@H]1O[C@]13[C@]1(O[C@H]1C[C@H]1C4=C(CC[C@@]13C)C(=O)OC4)[C@@H]2O [Triptolide] | 0.121 |
| CC(=O)OC(C)(C)/C=C/C(=O)[C@](C)(O)[C@H]1[C@H](O)C[C@@]2(C)[C@@H]3CC=C4[C@H](C[C@H](O)C(=O)C4(C)C)[C@]3(C)C(=O)C[C@]12C [Cucurbitacin B] | 0.223 |
| CC1(C)C(=O)N(c2ccc(C#N)c(C(F)(F)F)c2)C(=O)N1CCCCO | 1.27 |
| C[C@H](Nc1ncnc2[nH]cnc12)c1nc2ccc(F)cc2c(=O)n1-c1ccccc1 [Acalisib] | 1.02 |
| CCc1c2c(nc3ccccc13)-c1cc3c(c(=O)n1C2)COC(=O)[C@]3(O)CC [7-Ethylcamptothecin] | 0.054 |
| COc1cc([C@@H]2c3cc4c(cc3[C@@H](O)[C@H]3COC(=O)[C@H]23)OCO4)cc(OC)c1O [4'-Demethylepipodophyllotoxin] | 0.402 |
| CC(=O)O[C@H]1C(=O)[C@@]2(C)[C@H]([C@H](OC(=O)c3ccccc3)[C@]3(O)C[C@H](O)C(C)=C1C3(C)C)[C@]1(OC(C)=O)CO[C@@H]1C[C@@H]2O [Baccatin III] | 0.968 |
| COc1ccc(/C=C/c2cc(OC)cc(OC)c2)cc1 [Trimethoxystilbene] | 1.05 |
| Cn1c(COP(=O)(NCCBr)NCCBr)cnc1[N+](=O)[O-] [Evofosfamide] | 1.15 |
| C[C@H]1CCC/C=C/[C@@H]2C[C@H](O)C[C@H]2[C@H](O)/C=C/C(=O)O1 [Brefeldin A] | 0.0967 |
| COc1cc([C@@H]2c3cc4c(cc3[C@H](O)[C@H]3COC(=O)[C@H]23)OCO4)cc(OC)c1O [4'-Demethylpodophyllotoxin] | 0.68 |
| N#Cc1c(Oc2cccc(OS(=O)(=O)CCCC(F)(F)F)c2)cccc1C(F)(F)F | 1.01 |
